Test results as given in ChEMBL document CHEMBL1961873, “Compounds: GSK PKIS; Assays: Nanosyn kinase panel” (2012).
Values joined by “and” are separate entries in the source; they are usually repeats but may differ in a detail not shown here. Equal values may be shown once.

How the values were obtained:
[1] = test system: Epidermal growth factor receptor (Homo sapiens), P00533 [T790M]; settings: at 1 µM
[2] = test system: Epidermal growth factor receptor (Homo sapiens), P00533 [L858R,T790M]; settings: at 0.1 µM
[3] = test system: Epidermal growth factor receptor (Homo sapiens), P00533 [L858R,T790M]; settings: at 1 µM
[4] = target: Ephrin type-A receptor 2 (Homo sapiens) (UniProt P29317); settings: at 0.1 µM
[5] = target: Ephrin type-A receptor 2 (Homo sapiens) (UniProt P29317); settings: at 1 µM
[6] = target: T1, Ephrin type-A receptor 3 (Homo sapiens) (UniProt P29320); settings: at 0.1 µM
T1 sequence (whole entry): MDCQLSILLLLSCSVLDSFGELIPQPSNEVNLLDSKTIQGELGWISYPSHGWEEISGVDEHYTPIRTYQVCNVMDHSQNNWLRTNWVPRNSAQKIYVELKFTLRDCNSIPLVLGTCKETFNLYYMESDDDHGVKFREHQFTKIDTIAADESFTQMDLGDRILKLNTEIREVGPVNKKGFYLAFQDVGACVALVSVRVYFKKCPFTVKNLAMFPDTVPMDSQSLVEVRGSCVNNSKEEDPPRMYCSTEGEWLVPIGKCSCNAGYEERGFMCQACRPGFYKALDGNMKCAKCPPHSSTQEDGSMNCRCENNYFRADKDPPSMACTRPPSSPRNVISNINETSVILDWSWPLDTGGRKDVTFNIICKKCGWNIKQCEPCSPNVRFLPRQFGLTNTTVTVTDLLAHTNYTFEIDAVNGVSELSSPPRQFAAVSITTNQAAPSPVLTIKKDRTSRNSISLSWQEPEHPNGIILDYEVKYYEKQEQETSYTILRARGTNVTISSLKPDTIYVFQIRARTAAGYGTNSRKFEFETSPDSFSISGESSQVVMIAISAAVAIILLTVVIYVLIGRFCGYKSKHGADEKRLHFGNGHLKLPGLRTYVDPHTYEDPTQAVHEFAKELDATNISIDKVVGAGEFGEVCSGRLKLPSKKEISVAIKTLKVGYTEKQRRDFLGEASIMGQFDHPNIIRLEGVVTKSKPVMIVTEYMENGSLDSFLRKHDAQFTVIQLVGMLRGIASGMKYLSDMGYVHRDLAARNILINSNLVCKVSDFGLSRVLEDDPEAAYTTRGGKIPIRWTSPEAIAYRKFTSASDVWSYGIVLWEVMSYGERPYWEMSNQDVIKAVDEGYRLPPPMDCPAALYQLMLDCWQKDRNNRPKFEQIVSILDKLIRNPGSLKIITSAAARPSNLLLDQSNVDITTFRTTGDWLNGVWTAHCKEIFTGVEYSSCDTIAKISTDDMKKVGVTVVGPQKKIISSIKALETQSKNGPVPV

[7] = target: T1, Ephrin type-A receptor 3 (Homo sapiens); settings: at 1 µM
[8] = target: Ephrin type-A receptor 4 (Homo sapiens) (UniProt P54764); settings: at 0.1 µM
[9] = target: Ephrin type-A receptor 4 (Homo sapiens) (UniProt P54764); settings: at 1 µM
[10] = target: T2, Ephrin type-B receptor 2 (Homo sapiens) (UniProt P29323); settings: at 0.1 µM
T2 sequence (whole entry): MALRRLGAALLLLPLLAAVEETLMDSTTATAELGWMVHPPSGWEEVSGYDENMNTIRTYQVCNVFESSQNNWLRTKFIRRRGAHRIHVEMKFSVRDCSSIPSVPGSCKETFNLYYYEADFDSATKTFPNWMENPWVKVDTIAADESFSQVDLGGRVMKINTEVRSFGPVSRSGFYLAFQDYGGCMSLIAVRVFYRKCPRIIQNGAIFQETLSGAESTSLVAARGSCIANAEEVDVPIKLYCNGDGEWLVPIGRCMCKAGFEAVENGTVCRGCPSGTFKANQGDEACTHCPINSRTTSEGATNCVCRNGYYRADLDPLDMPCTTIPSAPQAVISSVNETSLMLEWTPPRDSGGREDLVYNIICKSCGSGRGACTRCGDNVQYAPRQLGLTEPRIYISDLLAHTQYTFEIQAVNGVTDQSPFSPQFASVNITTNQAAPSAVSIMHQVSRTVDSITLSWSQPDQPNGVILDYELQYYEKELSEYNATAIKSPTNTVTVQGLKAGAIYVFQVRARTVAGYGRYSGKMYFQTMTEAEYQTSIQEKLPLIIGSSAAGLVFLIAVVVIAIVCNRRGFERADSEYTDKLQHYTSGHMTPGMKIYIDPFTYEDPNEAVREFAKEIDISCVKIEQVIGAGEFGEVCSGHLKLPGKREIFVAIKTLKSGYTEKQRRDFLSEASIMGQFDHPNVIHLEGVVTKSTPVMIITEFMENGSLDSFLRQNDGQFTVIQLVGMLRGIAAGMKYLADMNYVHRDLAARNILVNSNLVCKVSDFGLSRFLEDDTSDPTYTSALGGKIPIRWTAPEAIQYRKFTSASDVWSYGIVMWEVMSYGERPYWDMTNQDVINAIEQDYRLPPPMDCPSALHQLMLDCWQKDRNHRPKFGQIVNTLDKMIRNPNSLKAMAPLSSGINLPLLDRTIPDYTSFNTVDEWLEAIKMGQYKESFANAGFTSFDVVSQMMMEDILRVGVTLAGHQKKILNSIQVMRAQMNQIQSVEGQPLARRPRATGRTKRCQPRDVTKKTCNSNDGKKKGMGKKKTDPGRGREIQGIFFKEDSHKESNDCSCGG

[11] = target: T2, Ephrin type-B receptor 2 (Homo sapiens); settings: at 1 µM
[12] = target: T3, Ephrin type-B receptor 3 (Homo sapiens) (UniProt P54753); settings: at 0.1 µM
T3 sequence (whole entry): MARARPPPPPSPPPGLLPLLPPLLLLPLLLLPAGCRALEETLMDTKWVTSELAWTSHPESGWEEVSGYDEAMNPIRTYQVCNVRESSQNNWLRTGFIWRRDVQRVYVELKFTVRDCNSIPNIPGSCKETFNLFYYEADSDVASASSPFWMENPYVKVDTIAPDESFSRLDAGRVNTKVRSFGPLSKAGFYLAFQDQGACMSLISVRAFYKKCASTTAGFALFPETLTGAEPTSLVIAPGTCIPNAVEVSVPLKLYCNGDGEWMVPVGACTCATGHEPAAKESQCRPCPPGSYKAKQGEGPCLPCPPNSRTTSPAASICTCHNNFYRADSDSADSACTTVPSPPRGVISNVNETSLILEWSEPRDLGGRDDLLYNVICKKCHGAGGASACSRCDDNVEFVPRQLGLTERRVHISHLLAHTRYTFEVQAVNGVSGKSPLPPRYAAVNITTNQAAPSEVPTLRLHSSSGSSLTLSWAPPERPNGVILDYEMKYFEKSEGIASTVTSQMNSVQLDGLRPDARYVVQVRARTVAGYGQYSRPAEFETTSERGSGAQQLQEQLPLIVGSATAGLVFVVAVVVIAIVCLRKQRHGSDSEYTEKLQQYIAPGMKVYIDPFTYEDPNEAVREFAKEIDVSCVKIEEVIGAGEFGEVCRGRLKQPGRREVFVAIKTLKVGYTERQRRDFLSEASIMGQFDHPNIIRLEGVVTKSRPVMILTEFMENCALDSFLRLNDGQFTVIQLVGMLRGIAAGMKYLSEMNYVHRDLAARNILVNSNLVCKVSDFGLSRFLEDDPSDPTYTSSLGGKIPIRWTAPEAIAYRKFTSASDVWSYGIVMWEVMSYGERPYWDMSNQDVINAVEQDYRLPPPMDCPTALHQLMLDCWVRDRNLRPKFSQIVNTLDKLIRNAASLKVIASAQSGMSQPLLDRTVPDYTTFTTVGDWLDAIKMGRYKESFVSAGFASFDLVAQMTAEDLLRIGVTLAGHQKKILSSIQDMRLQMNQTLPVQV

[13] = target: T3, Ephrin type-B receptor 3 (Homo sapiens); settings: at 1 µM
[14] = target: T4, Ephrin type-B receptor 4 (Homo sapiens) (UniProt P54760); settings: at 0.1 µM
T4 sequence (whole entry): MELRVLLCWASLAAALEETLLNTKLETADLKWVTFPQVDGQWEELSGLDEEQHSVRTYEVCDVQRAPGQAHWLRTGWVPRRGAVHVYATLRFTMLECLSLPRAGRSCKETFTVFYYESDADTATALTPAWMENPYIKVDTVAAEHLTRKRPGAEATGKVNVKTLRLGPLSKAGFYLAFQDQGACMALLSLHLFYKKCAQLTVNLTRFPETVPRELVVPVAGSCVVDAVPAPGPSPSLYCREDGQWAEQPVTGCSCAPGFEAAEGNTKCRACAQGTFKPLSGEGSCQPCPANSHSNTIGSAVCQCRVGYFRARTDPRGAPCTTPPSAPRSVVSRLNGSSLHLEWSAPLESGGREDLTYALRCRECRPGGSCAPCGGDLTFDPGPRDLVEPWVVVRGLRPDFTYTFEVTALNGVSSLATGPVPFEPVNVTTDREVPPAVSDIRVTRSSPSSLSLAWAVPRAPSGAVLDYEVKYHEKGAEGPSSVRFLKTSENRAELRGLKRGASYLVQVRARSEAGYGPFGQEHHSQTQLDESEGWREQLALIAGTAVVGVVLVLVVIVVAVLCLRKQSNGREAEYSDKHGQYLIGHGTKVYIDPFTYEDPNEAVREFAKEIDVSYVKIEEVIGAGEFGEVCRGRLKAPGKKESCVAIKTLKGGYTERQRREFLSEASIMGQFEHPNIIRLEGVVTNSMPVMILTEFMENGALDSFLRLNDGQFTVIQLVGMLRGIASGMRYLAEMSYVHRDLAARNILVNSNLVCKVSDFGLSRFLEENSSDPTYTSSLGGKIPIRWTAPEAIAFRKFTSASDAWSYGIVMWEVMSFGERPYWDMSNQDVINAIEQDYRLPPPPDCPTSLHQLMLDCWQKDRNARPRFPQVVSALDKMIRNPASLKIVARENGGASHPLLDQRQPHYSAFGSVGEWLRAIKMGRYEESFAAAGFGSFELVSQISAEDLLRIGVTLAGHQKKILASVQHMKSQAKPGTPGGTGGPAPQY

[15] = target: T4, Ephrin type-B receptor 4 (Homo sapiens); settings: at 1 µM
[16] = target: Receptor tyrosine-protein kinase erbB-2 (Homo sapiens) (UniProt P04626); settings: at 0.1 µM
[17] = target: Receptor tyrosine-protein kinase erbB-2 (Homo sapiens) (UniProt P04626); settings: at 1 µM
[18] = target: Receptor tyrosine-protein kinase erbB-4 (Homo sapiens) (UniProt Q15303); settings: at 0.1 µM
[19] = target: Receptor tyrosine-protein kinase erbB-4 (Homo sapiens) (UniProt Q15303); settings: at 1 µM
[20] = target: Tyrosine-protein kinase Fer (Homo sapiens) (UniProt P16591); settings: at 0.1 µM;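 note: reported figures are averaged percent inhibition of FER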

Sequence of Epidermal growth factor receptor (Homo sapiens), P00533 [T790M] (P00533 whole entry T790M): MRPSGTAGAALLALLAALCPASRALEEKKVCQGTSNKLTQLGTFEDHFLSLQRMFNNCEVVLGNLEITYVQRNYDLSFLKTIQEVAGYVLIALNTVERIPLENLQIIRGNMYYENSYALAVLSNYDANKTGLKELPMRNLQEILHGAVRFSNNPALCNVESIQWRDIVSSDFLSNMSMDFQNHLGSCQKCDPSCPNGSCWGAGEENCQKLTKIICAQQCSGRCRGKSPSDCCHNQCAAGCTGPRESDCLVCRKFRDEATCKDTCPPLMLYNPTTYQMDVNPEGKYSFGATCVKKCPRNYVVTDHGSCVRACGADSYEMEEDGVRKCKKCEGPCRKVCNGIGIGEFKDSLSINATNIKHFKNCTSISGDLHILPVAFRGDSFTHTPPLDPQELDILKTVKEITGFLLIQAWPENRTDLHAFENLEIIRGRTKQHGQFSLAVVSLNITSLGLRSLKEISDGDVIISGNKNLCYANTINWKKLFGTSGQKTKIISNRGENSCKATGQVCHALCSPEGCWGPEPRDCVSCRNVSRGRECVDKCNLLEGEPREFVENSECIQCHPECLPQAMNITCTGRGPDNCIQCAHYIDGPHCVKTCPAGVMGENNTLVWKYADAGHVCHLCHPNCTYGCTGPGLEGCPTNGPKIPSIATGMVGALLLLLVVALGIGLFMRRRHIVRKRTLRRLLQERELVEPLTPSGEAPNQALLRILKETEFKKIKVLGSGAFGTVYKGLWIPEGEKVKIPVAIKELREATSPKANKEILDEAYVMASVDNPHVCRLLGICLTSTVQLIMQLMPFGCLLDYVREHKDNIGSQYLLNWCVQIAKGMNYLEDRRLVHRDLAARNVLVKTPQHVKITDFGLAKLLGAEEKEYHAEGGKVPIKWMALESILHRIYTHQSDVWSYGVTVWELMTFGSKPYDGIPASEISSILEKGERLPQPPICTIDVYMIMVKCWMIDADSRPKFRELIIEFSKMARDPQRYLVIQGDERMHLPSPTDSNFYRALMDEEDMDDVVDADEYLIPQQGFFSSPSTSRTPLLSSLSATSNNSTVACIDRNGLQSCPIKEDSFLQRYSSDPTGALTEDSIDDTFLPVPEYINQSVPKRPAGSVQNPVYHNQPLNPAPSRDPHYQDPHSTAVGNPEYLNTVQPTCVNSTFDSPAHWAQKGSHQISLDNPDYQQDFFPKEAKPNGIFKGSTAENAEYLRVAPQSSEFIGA
Sequence of Epidermal growth factor receptor (Homo sapiens), P00533 [L858R,T790M] (P00533 whole entry T790M/L858R, looked up): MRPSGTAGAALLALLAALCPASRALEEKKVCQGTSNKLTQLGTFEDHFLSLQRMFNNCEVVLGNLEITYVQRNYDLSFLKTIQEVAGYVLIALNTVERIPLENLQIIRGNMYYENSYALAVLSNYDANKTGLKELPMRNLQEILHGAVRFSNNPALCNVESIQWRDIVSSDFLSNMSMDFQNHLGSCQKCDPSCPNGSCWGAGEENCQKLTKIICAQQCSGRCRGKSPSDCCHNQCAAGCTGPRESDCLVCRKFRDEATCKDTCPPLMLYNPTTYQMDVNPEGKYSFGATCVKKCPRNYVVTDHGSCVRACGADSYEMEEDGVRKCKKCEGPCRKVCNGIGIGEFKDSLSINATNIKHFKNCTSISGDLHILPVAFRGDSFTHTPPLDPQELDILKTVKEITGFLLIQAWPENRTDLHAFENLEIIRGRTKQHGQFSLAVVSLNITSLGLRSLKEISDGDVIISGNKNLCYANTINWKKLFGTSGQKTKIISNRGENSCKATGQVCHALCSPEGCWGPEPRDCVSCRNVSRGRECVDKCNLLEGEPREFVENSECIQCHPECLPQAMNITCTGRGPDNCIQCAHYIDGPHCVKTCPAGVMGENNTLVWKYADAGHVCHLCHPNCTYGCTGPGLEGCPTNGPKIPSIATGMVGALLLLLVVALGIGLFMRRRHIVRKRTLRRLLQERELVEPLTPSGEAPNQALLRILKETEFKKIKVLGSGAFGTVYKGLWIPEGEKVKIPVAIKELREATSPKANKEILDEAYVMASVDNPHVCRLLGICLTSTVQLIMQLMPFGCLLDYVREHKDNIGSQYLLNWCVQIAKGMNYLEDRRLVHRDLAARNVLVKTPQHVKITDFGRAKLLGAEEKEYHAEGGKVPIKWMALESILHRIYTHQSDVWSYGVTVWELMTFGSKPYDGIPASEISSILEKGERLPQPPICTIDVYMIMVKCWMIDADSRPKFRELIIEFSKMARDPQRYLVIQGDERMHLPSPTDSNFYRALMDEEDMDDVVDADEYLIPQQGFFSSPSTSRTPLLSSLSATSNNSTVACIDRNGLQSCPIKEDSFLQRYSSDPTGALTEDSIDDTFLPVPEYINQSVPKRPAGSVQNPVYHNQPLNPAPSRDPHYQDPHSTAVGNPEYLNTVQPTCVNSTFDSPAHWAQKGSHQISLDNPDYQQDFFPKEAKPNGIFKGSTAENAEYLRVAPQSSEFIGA
Sequence of Ephrin type-A receptor 4 (Homo sapiens) (P54764 whole entry): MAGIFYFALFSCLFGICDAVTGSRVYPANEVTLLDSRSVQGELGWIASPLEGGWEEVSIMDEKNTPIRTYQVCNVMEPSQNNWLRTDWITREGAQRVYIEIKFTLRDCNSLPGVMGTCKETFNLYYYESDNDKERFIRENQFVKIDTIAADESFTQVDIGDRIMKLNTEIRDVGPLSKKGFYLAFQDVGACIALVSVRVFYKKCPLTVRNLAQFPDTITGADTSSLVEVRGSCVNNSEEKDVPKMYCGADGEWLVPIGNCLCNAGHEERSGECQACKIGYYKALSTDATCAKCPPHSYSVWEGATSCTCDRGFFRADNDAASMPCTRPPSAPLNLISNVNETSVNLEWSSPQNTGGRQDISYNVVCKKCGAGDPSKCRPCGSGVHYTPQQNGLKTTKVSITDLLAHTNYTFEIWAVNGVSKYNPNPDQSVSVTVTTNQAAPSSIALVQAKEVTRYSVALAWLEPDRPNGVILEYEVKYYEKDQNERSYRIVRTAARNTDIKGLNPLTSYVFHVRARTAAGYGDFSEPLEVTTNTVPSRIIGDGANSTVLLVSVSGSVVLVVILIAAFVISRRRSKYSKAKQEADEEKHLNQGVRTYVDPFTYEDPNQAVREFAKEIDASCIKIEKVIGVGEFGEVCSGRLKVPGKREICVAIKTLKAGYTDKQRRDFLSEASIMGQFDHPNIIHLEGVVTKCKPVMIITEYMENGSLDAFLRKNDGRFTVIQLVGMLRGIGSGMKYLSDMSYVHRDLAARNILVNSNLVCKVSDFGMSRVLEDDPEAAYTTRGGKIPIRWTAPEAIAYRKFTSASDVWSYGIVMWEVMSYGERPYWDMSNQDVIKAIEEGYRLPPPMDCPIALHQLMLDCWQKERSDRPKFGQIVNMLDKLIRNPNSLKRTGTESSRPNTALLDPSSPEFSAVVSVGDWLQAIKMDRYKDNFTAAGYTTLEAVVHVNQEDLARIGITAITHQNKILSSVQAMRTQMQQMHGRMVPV
Sequence of Receptor tyrosine-protein kinase erbB-4 (Homo sapiens) (Q15303 whole entry): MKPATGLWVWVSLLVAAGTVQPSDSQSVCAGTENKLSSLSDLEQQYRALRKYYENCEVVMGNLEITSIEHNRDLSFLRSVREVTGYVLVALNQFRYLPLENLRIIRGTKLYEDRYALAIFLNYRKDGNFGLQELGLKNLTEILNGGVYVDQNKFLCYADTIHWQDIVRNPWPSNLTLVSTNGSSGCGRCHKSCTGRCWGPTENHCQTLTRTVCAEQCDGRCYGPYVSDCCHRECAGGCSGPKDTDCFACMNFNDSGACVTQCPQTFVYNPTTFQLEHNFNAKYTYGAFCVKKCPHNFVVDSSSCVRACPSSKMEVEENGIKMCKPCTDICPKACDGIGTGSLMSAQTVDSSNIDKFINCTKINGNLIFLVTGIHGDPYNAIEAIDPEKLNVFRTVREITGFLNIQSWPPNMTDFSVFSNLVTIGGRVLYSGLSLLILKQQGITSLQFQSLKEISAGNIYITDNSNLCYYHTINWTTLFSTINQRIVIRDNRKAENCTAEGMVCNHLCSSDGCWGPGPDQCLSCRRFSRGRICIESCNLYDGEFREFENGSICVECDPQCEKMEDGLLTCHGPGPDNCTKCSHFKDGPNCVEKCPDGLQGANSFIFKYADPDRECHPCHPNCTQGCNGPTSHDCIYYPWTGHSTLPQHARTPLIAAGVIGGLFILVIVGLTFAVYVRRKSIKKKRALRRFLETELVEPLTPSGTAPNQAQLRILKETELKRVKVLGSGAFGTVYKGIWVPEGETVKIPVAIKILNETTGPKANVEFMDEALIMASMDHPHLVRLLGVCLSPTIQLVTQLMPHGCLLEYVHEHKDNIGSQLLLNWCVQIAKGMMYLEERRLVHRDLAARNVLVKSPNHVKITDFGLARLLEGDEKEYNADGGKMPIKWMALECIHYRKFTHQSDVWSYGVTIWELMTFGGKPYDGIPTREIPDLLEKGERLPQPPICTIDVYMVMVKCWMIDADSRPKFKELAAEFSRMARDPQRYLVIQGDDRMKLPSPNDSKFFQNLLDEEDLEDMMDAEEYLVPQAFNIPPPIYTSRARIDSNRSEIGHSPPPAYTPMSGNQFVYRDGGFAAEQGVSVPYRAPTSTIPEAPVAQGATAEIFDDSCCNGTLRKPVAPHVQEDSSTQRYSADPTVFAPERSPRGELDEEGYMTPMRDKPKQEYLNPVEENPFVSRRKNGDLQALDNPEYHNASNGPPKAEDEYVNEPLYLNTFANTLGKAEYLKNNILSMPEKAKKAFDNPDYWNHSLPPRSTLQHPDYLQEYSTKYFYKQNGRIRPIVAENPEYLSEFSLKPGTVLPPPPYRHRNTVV

| Compound | inhibition [1] | inhibition [2] | inhibition [3] | inhibition [4] | inhibition [5] | inhibition [6] | inhibition [7] | inhibition [8] | inhibition [9] | inhibition [10] | inhibition [11] | inhibition [12] | inhibition [13] | inhibition [14] | inhibition [15] | inhibition [16] | inhibition [17] | inhibition [18] | inhibition [19] | inhibition [20] |
| --- | --- | --- | --- | --- | --- | --- | --- | --- | --- | --- | --- | --- | --- | --- | --- | --- | --- | --- | --- | --- |
| CCCNc1cccc(-n2ncc3c(N/N=C/c4ccncc4)ncnc32)c1 | 5.14% | 1.81% | 2.7% | 3.57% | 5.31% | 3.09% | 3.12% | 4.65% | 17.4% | -1.54% | 9.31% | -1.29% | 1.75% | 1.55% | 5.77% | 2.33% | 4.49% | 11.8% | 43% | -0.72% |
| NC(=O)c1ccc2c(-c3ccnc(NCCCO)n3)c(-c3ccc(F)cc3)nn2c1 | 2.72% | 4.41% | 6.91% | 2.54% | 7.54% | 5.24% | 7.21% | 11.8% | 29.7% | 9.21% | 40.3% | 4.52% | 4.65% | 4.6% | 11.4% | 2.1% | 3.13% | 16.8% | 39% | 6.31% |
| CN(c1ccc(NC(=O)NCCN2CCOCC2)cc1)c1ccnc(Nc2ccc(CS(C)(=O)=O)cc2)n1 | 4.33% | 0.85% | 2.57% | 2.23% | 2.79% | 4.27% | 5.54% | 8.57% | 19.6% | 6.47% | 17.1% | 3.86% | 4.14% | 2.27% | 3.53% | 1.62% | 4.12% | 6.8% | 4.94% | 3.77% |
| Nc1nonc1-c1nc2cnccc2n1C1CC1 | 0.41% and 1.8% | 0.14% and 3.74% | 5.5% and 7.11% | 1.3% and -6.99% | 0.04% and -7.28% | 3.71% and -1.91% | 3.7% and -1.81% | 6.99% and 5.79% | 5.96% and 2.69% | 10.5% and 2.91% | 14.2% and 3.79% | 5.08% and 1.12% | 6.13% and -2.08% | 2.51% and -2.43% | 1.45% and -3.41% | 1.64% and 0.4% | -1.67% and -0.01% | 1.55% and 2.22% | 6.98% and 0.35% | 2% and 1.26% |
| O=C1Nc2ccccc2/C1=C1\CCc2cc(O)ccc21 | 2.73% | 1.8% | 4.76% | 2.66% | 2% | 6.06% | 4.39% | 7.97% | 3.3% | 3.53% | 9.85% | 7.65% | 3.73% | 1.66% | 2.84% | 0.88% | -3.46% | 8.95% | 13.7% | 7% |
| O=C(O[C@H]1CN[C@H](C#Cc2cc3ncnc(Nc4ccc5c(ccn5Cc5cc(F)ccc5F)c4)c3s2)C1)N1CCOCC1 | 50.3% | 4.66% | 9.08% | 0.75% | 0.06% | 4.84% | 4.4% | 6.87% | 3.19% | 5.25% | 4.17% | 6.61% | 5.15% | 2.46% | 3.04% | 9.01% | 40.9% | 86.9% | 86.3% | 1.31% |
